Columns and labels:
Experiment in all cases: DAPPL (digital affinity profiling via proximity ligation, sequencing); 10 mM Tris-HCl pH 7.5, 50 mM NaCl, 1 mM DTT, 4% glycerol, room temperature, 30 min; GST-TFs on glutathione beads, 16-mer random dsDNA library, 0.1% formaldehyde crosslink after washing; high values mean tight binding
[1] = molecular target: T1, FLI1 (Homo sapiens, UniProt Q01543 1-452); details: protein: recombinant; tags: N-terminal GST; dsDNA, one strand shown
T1 sequence: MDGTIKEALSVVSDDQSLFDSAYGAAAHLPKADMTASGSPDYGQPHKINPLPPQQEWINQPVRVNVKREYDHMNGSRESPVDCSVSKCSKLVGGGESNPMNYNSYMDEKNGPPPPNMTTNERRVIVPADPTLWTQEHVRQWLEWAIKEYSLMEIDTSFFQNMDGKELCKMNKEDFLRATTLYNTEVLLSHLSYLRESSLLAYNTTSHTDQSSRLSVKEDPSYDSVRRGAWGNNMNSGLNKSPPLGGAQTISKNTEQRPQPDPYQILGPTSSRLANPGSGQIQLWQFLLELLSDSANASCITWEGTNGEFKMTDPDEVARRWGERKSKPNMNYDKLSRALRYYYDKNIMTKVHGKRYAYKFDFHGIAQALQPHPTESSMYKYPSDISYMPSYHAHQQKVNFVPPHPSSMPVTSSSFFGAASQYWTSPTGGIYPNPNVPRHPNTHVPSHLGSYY
Summary of the method: (§1)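 Human transcription factors fused to GST were expressed in yeast, captured on glutathione beads, given DNA barcodes and pooled with a GST-only negative control. Pools were incubated with 200 nmole of a 16-mer random double-stranded DNA library in Tris/NaCl/DTT/glycerol buffer at room temperature for 30 min. They were then washed, crosslinked with 0.1% formaldehyde, proximity-ligated (BsaI/T4 ligase, 1 h, 37 °C), PCR-amplified and sequenced on an Illumina NextSeq500. Binding signal is each 6-mer's read frequency for a factor divided by its frequency for the GST control.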

[2] = molecular target: T2, ELK1 (Homo sapiens, UniProt P19419 1-428); details: protein: recombinant; tags: N-terminal GST; dsDNA, one strand shown
T2 sequence: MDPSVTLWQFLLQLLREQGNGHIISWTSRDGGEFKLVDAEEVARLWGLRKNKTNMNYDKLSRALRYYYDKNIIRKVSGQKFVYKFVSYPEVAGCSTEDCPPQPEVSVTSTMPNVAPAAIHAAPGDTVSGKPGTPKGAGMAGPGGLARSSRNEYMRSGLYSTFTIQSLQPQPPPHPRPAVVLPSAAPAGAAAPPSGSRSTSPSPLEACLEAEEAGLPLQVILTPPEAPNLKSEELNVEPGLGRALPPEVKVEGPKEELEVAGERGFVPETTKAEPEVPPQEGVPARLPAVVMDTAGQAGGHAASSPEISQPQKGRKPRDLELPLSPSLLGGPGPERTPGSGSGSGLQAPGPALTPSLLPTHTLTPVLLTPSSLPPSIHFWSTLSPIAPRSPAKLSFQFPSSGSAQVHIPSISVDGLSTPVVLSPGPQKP
Summary of the method: as §1

[3] = molecular target: T3, GABPA (Homo sapiens, UniProt Q06546 1-454); details: protein: recombinant; tags: N-terminal GST; dsDNA, one strand shown
T3 sequence: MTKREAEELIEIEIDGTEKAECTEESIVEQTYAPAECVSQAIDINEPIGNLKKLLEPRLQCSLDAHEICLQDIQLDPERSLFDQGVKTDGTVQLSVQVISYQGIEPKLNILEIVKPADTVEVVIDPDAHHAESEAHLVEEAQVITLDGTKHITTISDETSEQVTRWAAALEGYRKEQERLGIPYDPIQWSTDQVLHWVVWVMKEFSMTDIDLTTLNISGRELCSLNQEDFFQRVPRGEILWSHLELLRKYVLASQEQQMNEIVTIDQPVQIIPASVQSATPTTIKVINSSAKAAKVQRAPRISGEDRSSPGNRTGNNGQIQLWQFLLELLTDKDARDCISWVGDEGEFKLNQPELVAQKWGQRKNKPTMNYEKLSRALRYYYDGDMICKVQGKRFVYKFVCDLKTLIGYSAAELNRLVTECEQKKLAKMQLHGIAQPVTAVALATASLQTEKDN
Summary of the method: as §1

[4] = molecular target: T4, ERG (Homo sapiens, UniProt P11308 1-479); details: protein: recombinant; tags: N-terminal GST; dsDNA, one strand shown
T4 sequence: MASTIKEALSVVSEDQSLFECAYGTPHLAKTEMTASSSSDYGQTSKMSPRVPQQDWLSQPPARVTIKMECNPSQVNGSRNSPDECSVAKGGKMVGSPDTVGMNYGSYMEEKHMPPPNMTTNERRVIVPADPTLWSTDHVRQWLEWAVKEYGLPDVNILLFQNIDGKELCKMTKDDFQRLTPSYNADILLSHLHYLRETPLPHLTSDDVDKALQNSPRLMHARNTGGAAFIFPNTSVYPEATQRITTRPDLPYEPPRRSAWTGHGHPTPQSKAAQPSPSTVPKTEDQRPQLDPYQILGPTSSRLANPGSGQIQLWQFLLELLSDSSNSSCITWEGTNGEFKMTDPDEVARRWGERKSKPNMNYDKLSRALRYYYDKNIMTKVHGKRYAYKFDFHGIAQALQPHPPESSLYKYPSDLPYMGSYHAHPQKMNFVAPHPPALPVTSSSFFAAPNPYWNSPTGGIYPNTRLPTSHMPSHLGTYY
Summary of the method: as §1

[5] = molecular target: ELF1 (Homo sapiens, UniProt P32519 1-619); details: protein: recombinant; tags: N-terminal GST; dsDNA, one strand shown
Summary of the method: as §1

[6] = molecular target: T5, EHF (Homo sapiens, UniProt Q9NZC4 1-300); details: protein: recombinant; tags: N-terminal GST; dsDNA, one strand shown
T5 sequence: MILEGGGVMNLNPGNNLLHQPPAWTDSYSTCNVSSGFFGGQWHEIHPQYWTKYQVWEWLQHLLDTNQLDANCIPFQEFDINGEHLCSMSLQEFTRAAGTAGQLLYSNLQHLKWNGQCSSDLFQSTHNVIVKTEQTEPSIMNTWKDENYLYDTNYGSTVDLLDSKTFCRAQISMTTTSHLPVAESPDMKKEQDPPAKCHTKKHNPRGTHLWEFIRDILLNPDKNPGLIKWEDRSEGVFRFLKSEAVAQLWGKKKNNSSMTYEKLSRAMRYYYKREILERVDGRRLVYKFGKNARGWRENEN
Summary of the method: as §1

[7] = molecular target: SPI1 (Homo sapiens, UniProt P17947 1-270); details: protein: recombinant; tags: N-terminal GST; dsDNA, one strand shown
Summary of the method: as §1

[8] = molecular target: SPIB (Homo sapiens, UniProt Q01892 1-262); details: protein: recombinant; tags: N-terminal GST; dsDNA, one strand shown
Summary of the method: as §1

[9] = molecular target: T6, ELK3 (Homo sapiens, UniProt P41970 1-407); details: protein: recombinant; tags: N-terminal GST; dsDNA, one strand shown
T6 sequence: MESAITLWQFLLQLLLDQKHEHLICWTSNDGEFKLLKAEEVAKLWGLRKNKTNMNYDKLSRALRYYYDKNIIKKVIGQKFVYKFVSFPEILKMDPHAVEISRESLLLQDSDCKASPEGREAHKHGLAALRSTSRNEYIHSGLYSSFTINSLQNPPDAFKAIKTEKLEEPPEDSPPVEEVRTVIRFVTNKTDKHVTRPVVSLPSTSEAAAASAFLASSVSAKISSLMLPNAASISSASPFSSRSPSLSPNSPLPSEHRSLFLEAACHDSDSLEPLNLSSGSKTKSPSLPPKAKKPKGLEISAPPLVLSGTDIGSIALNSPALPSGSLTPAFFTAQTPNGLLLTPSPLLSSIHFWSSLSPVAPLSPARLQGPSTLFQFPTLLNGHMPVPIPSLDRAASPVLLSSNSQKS
Summary of the method: as §1

[10] = molecular target: T7, FEV (Homo sapiens, UniProt Q99581 1-238); details: protein: recombinant; tags: N-terminal GST; dsDNA, one strand shown
T7 sequence: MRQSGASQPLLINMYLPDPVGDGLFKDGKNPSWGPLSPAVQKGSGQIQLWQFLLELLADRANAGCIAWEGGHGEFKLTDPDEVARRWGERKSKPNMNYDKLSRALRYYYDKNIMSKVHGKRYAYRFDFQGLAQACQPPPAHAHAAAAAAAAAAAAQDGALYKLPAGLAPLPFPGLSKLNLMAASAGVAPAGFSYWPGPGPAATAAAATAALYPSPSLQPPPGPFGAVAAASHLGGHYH
Summary of the method: as §1

[11] = molecular target: ETV5 (Homo sapiens, UniProt P41161 1-510); details: protein: recombinant; tags: N-terminal GST; dsDNA, one strand shown
Summary of the method: as §1

[12] = molecular target: HSF1 (Homo sapiens, UniProt Q00613 1-529); details: protein: recombinant; tags: N-terminal GST; chain copies: 3; dsDNA, one strand shown
Summary of the method: as §1

[13] = molecular target: T8, SPIC (Homo sapiens, UniProt Q8N5J4 1-248); details: protein: recombinant; tags: N-terminal GST; dsDNA, one strand shown
T8 sequence: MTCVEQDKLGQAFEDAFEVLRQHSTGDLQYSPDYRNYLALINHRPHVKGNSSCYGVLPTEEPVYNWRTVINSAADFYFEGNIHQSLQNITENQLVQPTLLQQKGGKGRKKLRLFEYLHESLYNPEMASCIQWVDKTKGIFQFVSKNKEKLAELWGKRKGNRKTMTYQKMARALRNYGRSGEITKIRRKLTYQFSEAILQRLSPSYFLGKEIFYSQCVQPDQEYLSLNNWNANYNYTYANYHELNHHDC
Summary of the method: as §1

[14] = molecular target: ELF4 (Homo sapiens, UniProt Q99607 1-663); details: protein: recombinant; tags: N-terminal GST; dsDNA, one strand shown
Summary of the method: as §1

[15] = molecular target: T9, ELK4 (Homo sapiens, UniProt P28324-2 1-405); details: protein: recombinant; tags: N-terminal GST; dsDNA, one strand shown
T9 sequence: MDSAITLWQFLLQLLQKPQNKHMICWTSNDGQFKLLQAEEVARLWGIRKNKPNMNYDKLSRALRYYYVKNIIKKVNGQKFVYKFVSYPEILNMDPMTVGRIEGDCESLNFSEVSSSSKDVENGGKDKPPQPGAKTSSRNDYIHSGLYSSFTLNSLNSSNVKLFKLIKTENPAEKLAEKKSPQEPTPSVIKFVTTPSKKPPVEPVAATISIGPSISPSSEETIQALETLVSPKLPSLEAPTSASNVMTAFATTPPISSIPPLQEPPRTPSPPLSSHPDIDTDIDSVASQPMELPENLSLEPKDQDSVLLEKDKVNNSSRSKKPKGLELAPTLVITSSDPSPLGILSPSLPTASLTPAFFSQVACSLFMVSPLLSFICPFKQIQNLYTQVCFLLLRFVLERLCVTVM
Summary of the method: as §1

[16] = molecular target: T10, ETV2 (Homo sapiens, UniProt O00321 1-342); details: protein: recombinant; tags: N-terminal GST; dsDNA, one strand shown
T10 sequence: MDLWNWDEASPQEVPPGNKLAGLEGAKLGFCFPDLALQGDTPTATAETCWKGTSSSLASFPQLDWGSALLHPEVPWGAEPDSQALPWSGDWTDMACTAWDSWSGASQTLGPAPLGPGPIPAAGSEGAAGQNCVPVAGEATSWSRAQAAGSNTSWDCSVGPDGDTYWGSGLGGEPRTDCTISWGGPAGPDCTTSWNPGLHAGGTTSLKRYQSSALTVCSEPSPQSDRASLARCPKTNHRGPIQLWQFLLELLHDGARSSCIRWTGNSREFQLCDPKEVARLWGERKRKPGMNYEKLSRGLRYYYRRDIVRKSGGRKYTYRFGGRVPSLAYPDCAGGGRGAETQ
Summary of the method: as §1

[17] = molecular target: T11, ELF3 (Homo sapiens, UniProt P78545 1-371); details: protein: recombinant; tags: N-terminal GST; dsDNA, one strand shown
T11 sequence: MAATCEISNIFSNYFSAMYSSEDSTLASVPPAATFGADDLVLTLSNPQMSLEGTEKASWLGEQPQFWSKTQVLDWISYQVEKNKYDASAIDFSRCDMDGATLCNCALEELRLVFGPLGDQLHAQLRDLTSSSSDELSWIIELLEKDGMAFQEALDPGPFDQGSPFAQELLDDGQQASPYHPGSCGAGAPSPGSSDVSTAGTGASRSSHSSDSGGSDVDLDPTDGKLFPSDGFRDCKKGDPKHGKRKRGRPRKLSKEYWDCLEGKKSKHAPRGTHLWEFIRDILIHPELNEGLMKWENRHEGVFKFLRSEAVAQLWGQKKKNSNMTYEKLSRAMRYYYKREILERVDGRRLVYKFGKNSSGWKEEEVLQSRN
Summary of the method: as §1

[18] = molecular target: CRX (Homo sapiens, UniProt O43186 1-299); details: protein: recombinant; tags: N-terminal GST; dsDNA, one strand shown
Summary of the method: as §1

[19] = molecular target: ETV1 (Homo sapiens, UniProt P50549 1-477); details: protein: recombinant; tags: N-terminal GST; dsDNA, one strand shown
Summary of the method: as §1

Chain of CRX (O43186 whole entry): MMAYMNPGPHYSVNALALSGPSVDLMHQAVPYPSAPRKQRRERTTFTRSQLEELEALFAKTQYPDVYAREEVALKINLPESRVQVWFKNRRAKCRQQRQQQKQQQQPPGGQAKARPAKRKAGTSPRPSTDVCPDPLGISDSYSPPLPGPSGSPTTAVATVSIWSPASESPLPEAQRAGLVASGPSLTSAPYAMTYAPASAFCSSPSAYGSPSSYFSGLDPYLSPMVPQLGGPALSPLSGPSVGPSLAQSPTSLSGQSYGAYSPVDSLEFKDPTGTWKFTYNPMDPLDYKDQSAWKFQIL
Chain of SPIB (Q01892 whole entry): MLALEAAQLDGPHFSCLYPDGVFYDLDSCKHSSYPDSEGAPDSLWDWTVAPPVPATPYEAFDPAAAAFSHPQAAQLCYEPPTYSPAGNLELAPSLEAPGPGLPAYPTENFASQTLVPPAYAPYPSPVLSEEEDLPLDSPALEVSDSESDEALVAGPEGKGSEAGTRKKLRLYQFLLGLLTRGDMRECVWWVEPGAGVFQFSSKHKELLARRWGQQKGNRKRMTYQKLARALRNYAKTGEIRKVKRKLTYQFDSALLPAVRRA
Chain of ETV5 (P41161 whole entry): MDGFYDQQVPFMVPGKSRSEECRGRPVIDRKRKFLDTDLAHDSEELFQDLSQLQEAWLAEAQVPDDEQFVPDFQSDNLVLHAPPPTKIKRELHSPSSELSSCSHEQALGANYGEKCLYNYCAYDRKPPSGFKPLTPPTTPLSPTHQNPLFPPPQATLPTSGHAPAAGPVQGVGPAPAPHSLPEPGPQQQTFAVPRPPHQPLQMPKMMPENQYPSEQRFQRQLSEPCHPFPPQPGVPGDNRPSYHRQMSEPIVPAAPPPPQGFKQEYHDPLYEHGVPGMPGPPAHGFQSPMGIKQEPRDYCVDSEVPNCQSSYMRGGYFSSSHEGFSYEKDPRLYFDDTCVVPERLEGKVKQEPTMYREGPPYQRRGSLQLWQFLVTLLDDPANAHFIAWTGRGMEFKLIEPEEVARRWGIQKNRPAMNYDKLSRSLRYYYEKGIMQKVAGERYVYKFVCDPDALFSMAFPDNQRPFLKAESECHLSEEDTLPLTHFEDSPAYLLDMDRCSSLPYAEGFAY
Chain of HSF1 (Q00613 whole entry): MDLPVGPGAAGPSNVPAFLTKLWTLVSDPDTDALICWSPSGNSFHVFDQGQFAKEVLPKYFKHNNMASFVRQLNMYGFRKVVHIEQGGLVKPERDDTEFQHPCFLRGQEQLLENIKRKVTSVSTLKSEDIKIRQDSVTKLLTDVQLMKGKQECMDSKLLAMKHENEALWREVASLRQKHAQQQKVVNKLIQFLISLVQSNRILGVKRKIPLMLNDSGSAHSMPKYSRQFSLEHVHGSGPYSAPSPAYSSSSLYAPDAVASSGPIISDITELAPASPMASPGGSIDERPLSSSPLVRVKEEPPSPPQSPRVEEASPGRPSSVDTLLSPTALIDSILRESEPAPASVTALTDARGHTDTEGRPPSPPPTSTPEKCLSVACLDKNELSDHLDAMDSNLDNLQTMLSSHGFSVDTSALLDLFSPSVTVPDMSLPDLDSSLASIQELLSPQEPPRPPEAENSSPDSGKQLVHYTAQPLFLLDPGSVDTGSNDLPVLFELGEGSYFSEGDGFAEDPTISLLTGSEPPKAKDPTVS
Chain of ELF4 (Q99607 whole entry): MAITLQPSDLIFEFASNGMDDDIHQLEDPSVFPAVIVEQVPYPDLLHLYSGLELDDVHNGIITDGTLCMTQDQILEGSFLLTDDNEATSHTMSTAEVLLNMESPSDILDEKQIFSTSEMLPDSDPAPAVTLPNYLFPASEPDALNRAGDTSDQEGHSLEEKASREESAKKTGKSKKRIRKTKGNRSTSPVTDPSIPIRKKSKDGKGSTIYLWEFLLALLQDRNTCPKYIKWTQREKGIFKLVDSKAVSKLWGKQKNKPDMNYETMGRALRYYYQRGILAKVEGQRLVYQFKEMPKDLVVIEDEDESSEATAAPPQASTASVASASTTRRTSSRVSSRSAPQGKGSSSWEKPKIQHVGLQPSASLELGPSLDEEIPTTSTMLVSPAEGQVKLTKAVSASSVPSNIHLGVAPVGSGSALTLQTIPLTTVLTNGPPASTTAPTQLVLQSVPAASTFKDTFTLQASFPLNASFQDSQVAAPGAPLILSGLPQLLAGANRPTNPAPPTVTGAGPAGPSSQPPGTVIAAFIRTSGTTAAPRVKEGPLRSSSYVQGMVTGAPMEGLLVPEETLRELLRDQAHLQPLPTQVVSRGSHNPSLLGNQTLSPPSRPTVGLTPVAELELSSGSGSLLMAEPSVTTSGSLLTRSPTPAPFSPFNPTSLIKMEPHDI
Chain of ETV1 (P50549 whole entry): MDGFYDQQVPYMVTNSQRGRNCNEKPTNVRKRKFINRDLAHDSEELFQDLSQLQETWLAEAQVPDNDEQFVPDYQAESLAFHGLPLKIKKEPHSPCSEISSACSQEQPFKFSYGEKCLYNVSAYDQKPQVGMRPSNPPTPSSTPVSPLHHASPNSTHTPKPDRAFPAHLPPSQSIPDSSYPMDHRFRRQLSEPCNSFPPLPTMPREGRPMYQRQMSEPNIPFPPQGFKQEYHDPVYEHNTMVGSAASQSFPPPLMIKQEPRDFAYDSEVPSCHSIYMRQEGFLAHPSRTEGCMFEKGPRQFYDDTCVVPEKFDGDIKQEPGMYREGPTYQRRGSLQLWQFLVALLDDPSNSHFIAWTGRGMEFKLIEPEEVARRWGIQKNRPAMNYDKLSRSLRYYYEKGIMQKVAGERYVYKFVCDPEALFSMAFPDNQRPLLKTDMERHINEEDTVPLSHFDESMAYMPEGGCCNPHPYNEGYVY
Chain of ELF1 (P32519 whole entry): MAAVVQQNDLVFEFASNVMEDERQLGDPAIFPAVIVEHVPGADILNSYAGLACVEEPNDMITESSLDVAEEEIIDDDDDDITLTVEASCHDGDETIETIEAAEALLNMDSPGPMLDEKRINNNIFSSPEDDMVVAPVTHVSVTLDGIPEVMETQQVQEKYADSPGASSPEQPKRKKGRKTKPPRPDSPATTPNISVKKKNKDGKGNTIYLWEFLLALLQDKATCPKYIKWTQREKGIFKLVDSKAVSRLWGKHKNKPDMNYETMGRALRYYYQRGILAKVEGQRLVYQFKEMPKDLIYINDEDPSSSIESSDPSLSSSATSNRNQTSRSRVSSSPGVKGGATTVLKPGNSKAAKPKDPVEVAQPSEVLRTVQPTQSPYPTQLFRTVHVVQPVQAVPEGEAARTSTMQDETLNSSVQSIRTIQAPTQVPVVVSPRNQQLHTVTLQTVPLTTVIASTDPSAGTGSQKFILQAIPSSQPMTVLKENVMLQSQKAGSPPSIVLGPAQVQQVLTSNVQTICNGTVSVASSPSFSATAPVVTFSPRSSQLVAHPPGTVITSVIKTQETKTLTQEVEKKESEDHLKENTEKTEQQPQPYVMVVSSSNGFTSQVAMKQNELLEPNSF

## GAATTT
[1]
  binding signal: 1.21 fold enrichment (6-mer frequency, TF over GST control)
[2]
  binding signal: 1.11 fold enrichment (6-mer frequency, TF over GST control)
[3]
  binding signal: 1.21 fold enrichment (6-mer frequency, TF over GST control)
[4]
  binding signal: 1.24 fold enrichment (6-mer frequency, TF over GST control)
[5]
  binding signal: 1.17 fold enrichment (6-mer frequency, TF over GST control)
[6]
  binding signal: 1.13 fold enrichment (6-mer frequency, TF over GST control)
[7]
  binding signal: 1.24 fold enrichment (6-mer frequency, TF over GST control)
[8]
  binding signal: 1.28 fold enrichment (6-mer frequency, TF over GST control)
[9]
  binding signal: 1.19 fold enrichment (6-mer frequency, TF over GST control)
[10]
  binding signal: 1.19 fold enrichment (6-mer frequency, TF over GST control)
[11]
  binding signal: 1.26 fold enrichment (6-mer frequency, TF over GST control)
[12]
  binding signal: 1.7 fold enrichment (6-mer frequency, TF over GST control)
[13]
  binding signal: 1.39 fold enrichment (6-mer frequency, TF over GST control)
[14]
  binding signal: 1.25 fold enrichment (6-mer frequency, TF over GST control)
[15]
  binding signal: 1.31 fold enrichment (6-mer frequency, TF over GST control)
[16]
  binding signal: 1.14 fold enrichment (6-mer frequency, TF over GST control)
[17]
  binding signal: 1.13 fold enrichment (6-mer frequency, TF over GST control)
[18]
  binding signal: 1.39 fold enrichment (6-mer frequency, TF over GST control)
[19]
  binding signal: 1.24 fold enrichment (6-mer frequency, TF over GST control)
